# The whole screen tested about 2,400 compounds, of which about 580 (24%) were called active.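 Rule for the calls: active = activity change at or above the mean plus 3 SD of buffer wells without dofetilide, per plate; inactive = the rest.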 The list is a sample of the results.
# Biological target: Potassium voltage-gated channel subfamily KQT member 2 (Rattus norvegicus) (UniProt O88943)
# Test: KCNQ2 potentiation in CHO cells – cell-based, FluxOR thallium flux, counter-screen for hERG block protector project, confirmation (AID 1942);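 note: normalized value minus buffer-control mean plus three SD of buffer wells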
# Details: FluxOR thallium flux fluorescence, at 10 µM, stronger effect = higher value
# Sequence of Potassium voltage-gated channel subfamily KQT member 2 (Rattus norvegicus) (O88943 whole entry, looked up): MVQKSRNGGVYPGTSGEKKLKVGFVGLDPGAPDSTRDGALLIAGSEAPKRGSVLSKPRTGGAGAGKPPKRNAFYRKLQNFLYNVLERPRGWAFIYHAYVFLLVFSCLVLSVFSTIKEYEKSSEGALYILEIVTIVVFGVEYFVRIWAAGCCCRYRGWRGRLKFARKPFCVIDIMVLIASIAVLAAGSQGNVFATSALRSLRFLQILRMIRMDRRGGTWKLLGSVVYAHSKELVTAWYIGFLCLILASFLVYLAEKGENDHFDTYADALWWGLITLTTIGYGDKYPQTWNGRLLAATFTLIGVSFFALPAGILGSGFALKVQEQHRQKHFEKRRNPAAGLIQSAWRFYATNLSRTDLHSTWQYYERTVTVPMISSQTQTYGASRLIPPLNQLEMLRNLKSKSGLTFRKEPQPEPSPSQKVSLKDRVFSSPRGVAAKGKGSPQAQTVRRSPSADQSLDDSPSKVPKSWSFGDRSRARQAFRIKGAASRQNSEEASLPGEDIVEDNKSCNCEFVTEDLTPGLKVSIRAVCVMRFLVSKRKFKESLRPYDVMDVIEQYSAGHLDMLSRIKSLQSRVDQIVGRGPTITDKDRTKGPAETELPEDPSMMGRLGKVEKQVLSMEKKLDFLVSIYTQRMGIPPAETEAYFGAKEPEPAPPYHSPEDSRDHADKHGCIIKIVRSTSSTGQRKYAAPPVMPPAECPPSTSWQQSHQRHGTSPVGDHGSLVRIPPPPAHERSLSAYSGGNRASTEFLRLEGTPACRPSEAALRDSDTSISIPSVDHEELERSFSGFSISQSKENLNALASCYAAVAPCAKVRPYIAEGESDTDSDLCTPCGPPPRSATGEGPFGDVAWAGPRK
row,SMILES,"activity change, less the hit threshold"
1,CC(C)(C)Cc1nnc(NC(=O)c2ccco2)s1,-19.2% (inactive)
2,COC(=O)c1sccc1NC(=S)N1CCN(C)CC1,-22.7% (inactive)
3,Cc1cc(C)cc(NC(=O)CSc2nnc(CN3CCOCC3)n2C)c1,27.2% (active)
4,COc1ccc(N2CCN(C(=S)NC(=O)c3cccs3)CC2)c([N+](=O)[O-])c1,-6.4% (inactive)
5,CCC(c1nnc(SCC(=O)NCCc2ccc(Cl)cc2Cl)o1)N(C)C (stereo not given),-31.5% (inactive)
6,CCOC(=O)Cc1csc(NC(=S)NC(=O)c2ccc(C)cc2)n1,-3.1% (inactive)
7,O=[N+]([O-])c1cccc(/C=C/c2nc(C=Nc3ccccc3)c(O)o2)c1,-18.2% (inactive)
8,CC(=O)C1=C(C)NC(=O)NC1/C=C/c1ccccc1 (stereo not given),-23% (inactive)
9,CN(C)/C=C/C(=O)c1ccc(Cl)cc1Cl,-15.1% (inactive)
10,Nc1cc(=O)[nH]c(SCC(=O)N2CCCCC2)n1,-21.9% (inactive)
11,C/C(=N\Nc1nc2ccccc2nc1C)c1ccccc1O,7.3% (active)
12,CCc1cccc(C)c1NC(=O)C1=C(C(=O)O)CCCC1,-15.9% (inactive)
13,C=CCNc1sc(C(=O)C(C)(C)C)c(N)c1C#N,-15.5% (inactive)
14,CCOC(=O)C1=NN(C(=O)c2ccc(C)cc2)C(O)(c2ccc(Cl)cc2)C1 (stereo not given),88.1% (active)
15,O=C(NC(=S)Nc1cccc(Cl)c1)c1cncc(Br)c1,-16.1% (inactive)
16,CCOc1cc(N2CCCC2)ccc1[N+](=O)[O-],-13.1% (inactive)
17,CC1CCCC(NC(=S)NC(=O)c2cncc(Br)c2)C1C (stereo not given),-12% (inactive)
18,COc1ccc(/C=C/C(=O)Nc2ccccc2C(=O)O)cc1,-2.2% (inactive)
19,COC(=O)C1=NN(C(=O)c2ccc(Cl)cc2)C(O)(c2ccccc2)C1 (stereo not given),76.9% (active)
20,C[n+]1ccccc1/C=C/c1ccc(C#N)cc1,-12.2% (inactive)
21,S=c1nc(SCc2ccccc2)[nH]c2ccccc12,73.5% (active)
22,C=CCn1c(O)c(N=NC(=S)Nc2ccc(OC)c(Cl)c2)c2ccccc21,3.8% (active)
23,CCc1c(C)nc(SC)n(CC#N)c1=O,-14.4% (inactive)
24,C/C(CC(=O)Nc1ccccn1)=N\NC(=O)C(=O)Nc1cccc(Cl)c1C,1.1% (active)
25,COc1ccc(N(CC(=O)NCc2cccnc2)S(=O)(=O)c2ccccc2[N+](=O)[O-])c(OC)c1,-23.8% (inactive)

row,SMILES,"activity change, less the hit threshold"
1,O=C(OCC(=O)N1CCOCC1)c1ccc(Cl)cc1[N+](=O)[O-],-13.6% (inactive)
2,O=c1[nH]c(=O)n(CCc2ccc(F)cc2)c(O)c1C=NCc1ccc2c(c1)OCO2,-22.5% (inactive)
3,O=c1c2ccccc2[nH]c(=S)n1CCC1=CCCCC1,18% (active)
4,COc1ccc(S(=O)(=O)N2CCCC(C(=O)Nc3ccc(OC)c(OC)c3)C2)cc1 (stereo not given),-17.4% (inactive)
5,O=c1c(Cc2ccccc2)c(O)nc2n1CCCS2,-10.3% (inactive)
6,Cc1cc(C)cc(-n2ncc3c2CCCC3NC(=O)c2csnn2)c1 (stereo not given),-28.6% (inactive)
7,COC(=O)n1c(=S)oc2cc(Cl)ccc21,-10% (inactive)
8,COc1ccc(CC(=O)Nc2ccccc2Oc2ccccc2)cc1,-0.3% (inactive)
9,N#Cc1cccc(N=c2ssnc2Cl)c1,-15.2% (inactive)
10,O=c1c2cc(Cl)ccc2nc(-c2ccccc2)n1O,27.1% (active)
11,CC1Cc2ccccc2N1C(=S)NC(=O)c1ccc(Cl)cc1Cl (stereo not given),52.5% (active)
12,CCOCCCNC(=O)C(NC(=O)Cc1cccs1)c1ccc(C)cc1 (stereo not given),-21.4% (inactive)
13,COc1ccc(-c2cnn(C3CCS(=O)(=O)C3)c2N)cc1 (stereo not given),-16.8% (inactive)
14,CCOc1ccccc1NC(=S)NC(=O)c1ccco1,-5.9% (inactive)
15,O=C(Nc1cccc2[nH]ncc12)c1ccc(F)cc1,-24.7% (inactive)
16,Cc1csc(NC(=O)c2cn3ccccc3n2)n1,-15.1% (inactive)
17,C=CCNC(=O)c1onc(CSc2ccc(OC)cc2)c1C(=O)O,-16.5% (inactive)
18,CN(C(=O)CCc1ccccc1)c1nnc(-c2ccncc2)s1,-20.2% (inactive)
19,O=C(CSc1nc2ccc(NC(=O)c3ccccc3C(=O)O)cc2s1)Nc1c(Cl)cccc1Cl,-7.3% (inactive)
20,Fc1ccccc1NC(=S)N/N=C/c1ccccc1Br,-25.7% (inactive)
21,COC(=O)CSc1nnc(COc2ccc3ccccc3c2)o1,-16% (inactive)
22,CCOc1ccc(/C=C2/SC(=O)NC2=S)cc1,83.5% (active)
23,Cc1cc(C)c(NC(=O)C2CC3CCC2C3)c(C)c1 (stereo not given),75.9% (active)
24,C=CCNC(=O)COc1ccc(Oc2ccccc2)cc1,-6.4% (inactive)
25,CC(=O)c1c(C)nc(C)nc1NC(=O)C(C)C,-17.2% (inactive)

row,SMILES,"activity change, less the hit threshold"
1,Oc1c(N=NC(=S)Nc2ccccc2F)c2ccccc2n1Cc1ccccc1Cl,-10% (inactive)
2,Oc1c(N=NC(=S)Nc2ccccc2F)c2ccccc2n1Cc1ccccc1F,-12.8% (inactive)
3,Cc1cc(C(=O)Nc2cccc3ccccc23)c(C)o1,-28.1% (inactive)
4,O=C(NC(=S)Nc1nc(-c2ccc(Br)cc2)cs1)c1ccco1,-18.5% (inactive)
5,CC12CCC3(CO)COC(c4ccccc4O1)C2C3 (stereo not given),-21.5% (inactive)
6,C=C(C)CSc1nnc2[nH]c(=O)cc(N)n12,-18.3% (inactive)
7,CCOC(=O)Cc1csc(NC(=S)NC(=O)c2ccc(Cl)cc2)n1,-7.1% (inactive)
8,CCOC(=O)c1cnc(-n2nc(C)cc2C)nc1Nc1cccc(C(=O)O)c1,-13.4% (inactive)
9,NC(=O)C1CCN(C(=O)c2cc3c(s2)CCCC3)CC1,12% (active)
10,O=C(NC(=S)N(Cc1ccccc1)Cc1ccccc1)c1ccccc1F,38.8% (active)
11,Cc1cccc(/C=N/NC(=O)c2cc(Br)ccc2O)n1,0.2% (active)
12,Cc1ccc(/C=C/C(=O)c2ccccc(=O)c2O)cc1C,28.9% (active)
13,CNC(=S)N/N=C/c1cc(Br)cc(Br)c1O,-6.6% (inactive)
14,Oc1c(Br)cc(Br)cc1CNc1cccc2cccnc12,-29.6% (inactive)
15,S=c1nc[nH]c2c1sc1nc(-c3ccccc3)c3c(c12)CCCC3,-4.2% (inactive)
16,C/C(=C/CCC(C)C1CCC2(C)C3CCC4C(C)(C)C(=O)CCC4(C)C3=CCC12C)C(=O)O (stereo not given),-17.4% (inactive)
17,CC(=O)c1ccc(S(=O)(=O)NCc2ccc(C(=O)N(C)CC(=O)Nc3cccc(F)c3)cc2)cc1,-9.1% (inactive)
18,CC(C)(C)c1cc(C(=O)NNC(=O)c2ccc(Cl)cc2)no1,24% (active)
19,CCc1ccc(NC(=S)NC(=O)c2c(-c3ccccc3Cl)noc2C)cc1,-17.1% (inactive)
20,Cc1ccc(/C=C(\NC(=O)c2ccccc2)C(=O)N2CCCCC2)cc1,-24.3% (inactive)
21,CC(=O)Nc1ccc(NC(=O)CSc2ncc(C(=O)Nc3ccc(Cl)cc3)c(=O)n2C)cc1,-4.1% (inactive)
22,NS(=O)(=O)c1ccc(Sc2ccc3c(c2)CCC3)nc1,-2.7% (inactive)
23,COc1ccc(NC(=O)CNC(=O)c2cccs2)cc1Cl,-13.7% (inactive)
24,O=C(Nn1c(O)c(C=C2N=c3ccccc3=N2)sc1=S)c1cccc(Cl)c1,-23.1% (inactive)
25,CCCCOC(=O)Cn1c2ccc(OC)cc2c2nc3ccccc3nc21,-3.3% (inactive)

row,SMILES,"activity change, less the hit threshold"
1,Cc1cc(-c2nnc(SCC(=O)Nc3ccc(C(F)(F)F)cc3)n2C)no1,-23.1% (inactive)
2,CNC(=O)c1ccc(NC(=O)CN2c3cccc4cccc(c34)S2(=O)=O)cc1,-18.1% (inactive)
3,COC(=O)CSc1nc2c(c(-c3ccc(C)o3)c1C#N)CCCC2,7.4% (active)
4,Oc1c(Cl)cc(CN2CCCCC2)c2cccnc12,-12.8% (inactive)
5,CCc1ccc(NC(=O)C(=O)NNC(=O)c2cccs2)cc1,67.5% (active)
6,N#Cc1c(N)c(C(=O)c2ccccc2)n2ccccc12,-16.1% (inactive)
7,Cc1cc(Cl)c(S(N)(=O)=O)cc1OCC(=O)NC1CCCCC1,-7.9% (inactive)
8,CCOc1ccc(NC(=O)c2ccc(NC(=O)CSc3nc4ccccc4c(=O)[nH]3)cc2)cc1,-13.5% (inactive)
9,O=C(NC(=S)Nc1ccccc1)c1ccc(Br)o1,3.3% (active)
10,O=C(Nc1nnc(-c2ccc3c(c2)CCCC3)o1)C1COc2ccccc2O1 (stereo not given),4.3% (active)
11,Cc1ccccc1NC(=S)NC(=O)c1cc(-c2ccccc2)nc2ccccc12,2% (active)
12,COc1ccc(NC(=O)C2CC3CCC2C3)c(OC)c1 (stereo not given),15.8% (active)
13,NC(=O)c1nn2c(C(F)(F)F)cc(-c3ccccc3)nc2c1Br,-18.2% (inactive)
14,O=C(CN1C(=O)NC(Cc2ccccc2)C1=O)Nc1ccccc1OC(F)F (stereo not given),-20.5% (inactive)
15,Oc1oc(-c2cccc3ccccc23)nc1/C=N/c1nccs1,13.4% (active)
16,O=C(Nc1c[nH]c(=O)[nH]c1=O)c1ccc2c(c1)C(=O)N(c1cccc([N+](=O)[O-])c1)C2=O,-9.9% (inactive)
17,COc1cccc([C@@H]2Oc3ccc(OC)cc3C(=O)[C@H]2OC(=O)NCc2ccc3c(c2)OCO3)c1,-12.3% (inactive)
18,Cn1c(CNC(=O)CNC(=O)c2ccc(F)cc2)cc(=O)n(C)c1=O,-10.8% (inactive)
19,c1cnc2c(Oc3ncnc4sccc34)cccc2c1,-17% (inactive)
20,C/C(=N\NC(N)=S)c1cccnc1,-17.7% (inactive)
21,O=C(NC(=S)N1CCN(c2ccc(F)cc2)CC1)c1cccs1,25.4% (active)
22,CC(C)(C)c1ccc(C(=O)NC(=S)N2CCCCCC2)cc1,18.8% (active)
23,O=C(NC(=S)Nc1ccccc1F)c1ccc(Br)o1,59.7% (active)
24,S=c1nc(C2CCCCC2)n(-c2ccccc2)[nH]1,41.2% (active)
25,COc1ccc(OC)c(NC(=O)C(=O)NNC(=O)C23CC4CC(CC(C4)C2)C3)c1,96.2% (active)

# Reference: PubChem BioAssay AID1942 (Johns Hopkins Ion Channel Center, 2009)
